Here are results for 22 molecules from PubChem BioAssay (NCATS).

Common to all, as to assay: qHTS profiling for inhibitors of Plasmodium falciparum proliferation (AID 504749); note: nearly all actives have a fitted effect of over 60% in size
Holding throughout (conditions): P. falciparum in erythrocytes, SYBR Green DNA, 72 h; series mostly up to 28.7 µM
(Quantitative high-throughput screening tests each substance at several concentrations.)

For experiment [1], the system named is CP250. In a few lines: (§1)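 Quantitative HTS: compounds pinned into medium, infected erythrocytes added (0.3% parasitemia, 2.5% hematocrit), 72 h culture at 37 C under 5% CO2. Saponin/Triton lysis with SYBR Green I, overnight RT, then fluorescence read.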
Experiment [2] concerns CP252. In a few lines: as §1
Experiment [3] has as its system CP256. A digest of the protocol: as §1
In experiment [4] the test system is CP260. A digest of the protocol: as §1
For experiment [5], the system named is CP262. A digest of the protocol: as §1
In experiment [6] the test system is CP265. A digest of the protocol:
as §1

The test system of experiment [7] is CP266. A digest of the protocol:
as §1

In experiment [8] the test system is CP268. In a few lines:
as §1

Experiment [9] concerns CP269. A digest of the protocol:
as §1

Experiment [10] deals with CP286. A digest of the protocol: as §1

Inconclusive results are not listed. Activity calls are given as the source filed them. Calls come from the whole dose curve; as a rule, active = well fitted inhibition curve with a large enough effect; inconclusive = small, poorly fitted or top-dose-only effect; inactive = flat fitted curve, though single readings scatter.
Potency is the fitted concentration of half-maximal effect.

`NCCS(=O)(=O)O`: the Potency entry in [1], in experiment [2], in experiment [3], in [4], in experiment [5] and in [6] was “inactive” throughout. Also, the Potency entry in experiment [7], in experiment [8], in experiment [9] and in [10] was “inactive” throughout.

As to `CS(=O)(=O)CCNCc1ccc(-c2ccc3ncnc(Nc4ccc(OCc5cccc(F)c5)c(Cl)c4)c3c2)o1`, the Potency entry in experiment [1], in experiment [2], in experiment [3], in experiment [4], in experiment [5] and in experiment [6] was “inactive” each time. Besides, the Potency entry in [7], in experiment [9] and in [10] was “inactive” in each case.

As to `N[C@@H](Cc1c[nH]c2ccc(O)cc12)C(=O)O`, the Potency result in [1], in experiment [2], in experiment [3], in [4], in [5] and in experiment [6] was “inactive” in each case. Further, the Potency entry in experiment [7], in experiment [8], in [9] and in [10] was “inactive” each time.

Take `CC(C)Cc1ccc(C(C)C(=O)O)cc1` (configuration not stated): the Potency result in experiment [1], in [2], in [3], in [4], in experiment [5] and in experiment [6] was “inactive” throughout. For the same molecule, the Potency result in [7], in [8], in [9] and in experiment [10] was “inactive” each time.

Consider `Cn1cnc2c1c(=O)[nH]c(=O)n2C`, for which the Potency result in [1], in [2], in experiment [3], in [4], in experiment [5] and in experiment [6] was “inactive” in each case. Moreover, the Potency result in experiment [7], in experiment [8], in experiment [9] and in experiment [10] was “inactive” in each case.

In the case of `NCCCCCC(=O)O`, the Potency entry in experiment [1], in experiment [2], in experiment [3], in experiment [4], in experiment [5] and in [6] was “inactive” in each case. The Potency entry in experiment [7], in experiment [8], in experiment [9] and in experiment [10] was “inactive” in each case.

As to `COc1cc2c(c(OC)c1OC)-c1ccc(OC)c(=O)cc1[C@@H](NC(C)=O)CC2`, the Potency entry in [1], in [2], in experiment [3], in experiment [4], in [5] and in [6] was “inactive” each time. The Potency result in experiment [7], in experiment [8], in [9] and in experiment [10] was “inactive” each time.

As to `CC(C)NCC(O)c1ccc(O)c(O)c1` (configuration not stated), the Potency result in experiment [1], in [2], in [3], in experiment [4], in experiment [5] and in experiment [6] was “inactive” in each case. Further, the Potency entry in [8], in experiment [9] and in experiment [10] was “inactive” each time.

As for `CC(C)(Oc1ccc(C2CC2(Cl)Cl)cc1)C(=O)O` (configuration not stated), the Potency entry in experiment [1], in experiment [2], in [3], in [4], in [6] and in experiment [7] was “inactive” in each case. For the same molecule, the Potency result in [8], in [9] and in [10] was “inactive” throughout.

For the molecule `O=C(Nc1ccc([N+](=O)[O-])cc1Cl)c1cc(Cl)ccc1O`, the Potency in experiment [4] is 2820 nM (active); in [8], 1900 nM (active); in [9] it was 1200 nM (active); in [10], 1780 nM (active).

Take `CC12CC3CC(C)(C1)CC(N)(C3)C2`: the Potency entry in experiment [1], in [2], in experiment [3], in experiment [5], in experiment [6] and in experiment [7] was “inactive” in each case. The Potency result in [8], in [9] and in experiment [10] was “inactive” in each case.

As for `COc1ccccc1OCCNCC(O)COc1cccc2[nH]c3ccccc3c12` (configuration not stated), the Potency in experiment [3] is 11200 nM (active); in [6], 8910 nM (active); in experiment [10] it was 10000 nM (active). Further, in [7], the Potency result is “inactive”.

For `CC(COc1ccccc1)N(CCCl)Cc1ccccc1` (configuration not stated), the Potency entry in experiment [1], in experiment [2], in experiment [3], in experiment [5], in [7] and in experiment [9] was “inactive” in each case.

As for `Nc1c2c(nc3ccccc13)CCCC2`, the Potency entry in experiment [1], in experiment [2] and in [7] was “inactive” in each case.

As for `O=C(c1ccc(F)cc1)C1CCN(CCn2c(=O)[nH]c3ccccc3c2=O)CC1`, the Potency result in [2], in [3], in [4], in [5], in experiment [6] and in experiment [7] was “inactive” each time. The Potency result in experiment [9] was “inactive”.

Consider `Clc1ccccc1C(c1ccccc1)(c1ccccc1)n1ccnc1`, for which the Potency in experiment [1] is 1580 nM (active); in experiment [2] it was 891 nM (active); in experiment [3], 2000 nM (active); in experiment [4], 1410 nM (active); in experiment [5], 1020 nM (active); in experiment [6], 708 nM (active). Also, the Potency in experiment [8] is 2280 nM (active); in experiment [9] it was 907 nM (active); in [10], 1580 nM (active).

In the case of `O=C(c1ccc(OCCN2CCCCC2)cc1)c1c(-c2ccc(O)cc2)sc2cc(O)ccc12`, the Potency in experiment [4] is 3160 nM (active); in experiment [8], 10700 nM (active); in experiment [10], 3550 nM (active). Besides, the Potency entry in [5] was “inactive”.

`CN(C)CCC=C1c2ccccc2C=Cc2ccccc21`: the Potency result in experiment [1], in [2], in experiment [4], in experiment [5], in [6] and in [7] was “inactive” throughout.

Take `COc1ccc(CCN(C)CCCC(C#N)(c2ccc(OC)c(OC)c2)C(C)C)cc1OC` (configuration not stated): the Potency entry in experiment [1], in experiment [2], in experiment [3], in experiment [5], in experiment [6] and in [8] was “inactive” in each case. The Potency result in [10] was “inactive”.

For the molecule `CC1(CN2CCC(n3c(=O)[nH]c4ccccc43)CC2)OCc2ccccc2-n2cccc21` (configuration not stated), the Potency result in experiment [5] and in [7] was “inactive” in each case.

Take `Cn1ccc2cc3c(cc21)CCN3C(=O)Nc1cccnc1`: the Potency result in experiment [5] was “inactive”.

Turning to `CN(Cc1cnc2nc(N)nc(N)c2n1)c1ccc(C(=O)N[C@@H](CCC(=O)O)C(=O)O)cc1`, the values for the Potency in experiment [1], in experiment [4] and in [10] were 178 nM (active), 158 nM (active) and 158 nM (active), respectively. For the same molecule, the Potency result in [2], in experiment [5], in experiment [7], in experiment [8] and in [9] was “inactive” in each case.
